According to PubChem BioAssay AID602314 (ICCB-Longwood Screening Facility, Harvard Medical School, 2012):
In all, about 84,000 compounds went through this assay and about 110 (0.13%) were called active. Rule as the data show it: active = inhibition above about 30% (passing the limit was not always enough); inactive = the rest. The sample as a whole holds a higher share of actives than the screen did.

system: MgrA (MarR family transcriptional regulator), Staphylococcus aureus Newman; assay: modulators of MgrA DNA binding – biochemical, S. aureus Newman, fluorescence polarization, primary screen (AID 602314); conditions: stronger effect = higher value, concentration not given here;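 also: 0% = protein plus DNA without compound and 100% = DNA alone without protein; higher means less MgrA bound to DNA so lower polarization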

Question: With COC(=O)c1cccnc1NC(=S)NC(C)C as the molecule, how does the inhibition read?
Answer: 3.15% (inactive)

Question: Which inhibition does the source give for COC(=O)c1sc(-c2ccc(Cl)cc2)cc1NC(=O)c1ccc2nsnc2c1 here?
Answer: -0.8% (inactive)

Question: For CCOc1ccc(CC(C(=O)O)C(=O)O)cc1, which inhibition is on record?
Answer: 0.1% (inactive)

Question: For OC1(C(F)(F)F)CC(c2ccccc2)=NN1c1cccc2cccnc12 (centres undefined), which inhibition is on record?
Answer: -1.3% (inactive)

Question: For CCN(CC)C(=O)Cc1cc(OC)c(OC)cc1Br, which inhibition is on record?
Answer: 3.35% (inactive)

Question: For C=CCNC(=O)c1cc(-c2ccccc2O)on1, which inhibition is on record?
Answer: 0.8% (inactive)

Question: With NC(=O)c1ccccc1N=Cc1ccc2ccccc2c1 as the molecule, how does the inhibition read?
Answer: -2.2% (inactive)

Question: With COc1cc(C=Nc2ccc3[nH]c(=O)[nH]c3c2)ccc1OC(C)=O as the molecule, how does the inhibition read?
Answer: 0.05% (inactive)

Question: With CCOC(=O)c1sc(NC(C)=O)c(C#N)c1C as the molecule, how does the inhibition read?
Answer: -2.1% (inactive)

Question: For CSc1n[nH]c(-c2ccc(Cl)cc2)c1C#N, which inhibition is on record?
Answer: -2.1% (inactive)

Question: For O=C(CC1CCCCC1)NCc1ccco1, which inhibition is on record?
Answer: 1.25% (inactive)

Question: With CCC(NC(=O)Nc1cc(C)cc(C)c1)c1c(-n2cccc2)sc2c1CCN(CC)C2 (centres undefined) as the molecule, how does the inhibition read?
Answer: 1% (inactive)

Question: Which inhibition does the source give for Cc1ccc2sc(-c3ccc(NC(=O)C(C)C)cc3)nc2c1 here?
Answer: -2.5% (inactive)

Question: Which inhibition does the source give for C=CCNC(=O)c1ccc2nc(-c3ccco3)c(-c3ccco3)nc2c1 here?
Answer: 59.2% (active)

Question: Which inhibition does the source give for O=C(O)C1CCCCC1C(=O)Nc1ccc2[nH]c(=S)sc2c1 (centres undefined) here?
Answer: 6.3% (inactive)

Question: Which inhibition does the source give for CCCn1nnnc1NC(=S)NC(=O)c1cc2ccccc2o1 here?
Answer: 3.35% (inactive)

Question: How did the inhibition turn out when Cc1onc(-c2ccccc2)c1C(=O)N=C(N)c1ccc(Cl)cc1 was run?
Answer: -1.9% (inactive)

Question: Which inhibition does the source give for COc1ccc(O)c(/C=N/NC(=O)c2ccn(Cc3ccc(Cl)cc3)n2)c1 here?
Answer: 2.4% (inactive)

Question: How did the inhibition turn out when O=C(N/N=C/C1CC=CCC1)c1ccccc1 (centres undefined) was run?
Answer: 2.3% (inactive)

Question: CCCCn1c(SCC(=O)N(C(C)C)C(C)C)nc2c1c(=O)n(C)c(=O)n2C was tested. Which inhibition did it give?
Answer: 0.4% (inactive)

Question: With CC/C(=N\OC(=O)c1cccs1)c1ccc(-c2ccccc2F)cc1 as the molecule, how does the inhibition read?
Answer: 4.4% (inactive)

Question: With COc1ccc(-c2ccc(/C=c3\sc4nc5cc(C)c(C)cc5n4c3=O)o2)c([N+](=O)[O-])c1 as the molecule, how does the inhibition read?
Answer: 0.8% (inactive)

Question: With Cc1cccc(CN2C(=O)CSc3nc(C)cc(C)c32)c1 as the molecule, how does the inhibition read?
Answer: -0.45% (inactive)

Question: O=C(c1ccc(Br)cc1)c1cc2cc(Br)cc(Br)c2o1 was tested. Which inhibition did it give?
Answer: 1.1% (inactive)

Question: Cn1c(-c2ccccc2)c[n+]2c1CCCCC2 was tested. Which inhibition did it give?
Answer: -2.6% (inactive)

Question: How did the inhibition turn out when c1ccc(CNC2C3CC4CC(C3)CC2C4)nc1 (centres undefined) was run?
Answer: -6% (inactive)

Question: For Cc1nnc(SCc2ccc(C#N)cc2)s1, which inhibition is on record?
Answer: 0.7% (inactive)

Question: With O=C(O)c1ccccc1Cc1cccs1 as the molecule, how does the inhibition read?
Answer: -3.8% (inactive)

Question: With Cc1ccc(Nc2cc([Se]c3ccccc3)c(N)c3c2C(=O)c2ccccc2C3=O)cc1 as the molecule, how does the inhibition read?
Answer: -3.2% (inactive)
